The values that follow come from PubChem BioAssay AID540276 (National Center for Advancing Translational Sciences (NCATS), 2011).

Values joined by “and” are separate entries in the source; they are usually repeats but may differ in a detail not shown here. Identical values can stand only once. The campaign covered roughly 300,000 compounds. About 5,400 (1.8%) were called active. Another 28% or so got no clear call; they are omitted. The full list was thinned out, with actives kept by preference. A number with no mark means an inactive call. Calls follow the shape of the full dose curve; tested in HEK293 cells.
% is scaled to controls: 0 for no effect and ±100 for the full control effect; potency is read from the fitted curve at half-maximal effect.

The nature of this assay: qHTS for inhibitors of binding or entry into cells for Marburg Virus. The conditions noted are these: Marburg virus pseudotyped entry inhibition, cell reporter; series mostly up to 37.8 µM; activity change, negative = inhibition: at the top concentration.
As for `Cc1ccc(/C=C2\CCn3c2nc2cc(C(=O)O)ccc2c3=O)c(C)c1`, the “activity change, negative = inhibition” value was -23.6% [at 46.1 µM].
Still for that read-out and setting: next, `O=C(Nc1ccc(Cl)cn1)[C@H]1CCCN1S(=O)(=O)c1ccccc1`: -25.6%.
`Cc1ccc2nc(C)c3c(c2c1)N(c1ccccc1)CC3`: the Potency is 5.62 µM (active).
As to `CCOC(=O)Cc1[nH]nc2c1[C@H](c1cc(OC)ccc1OC)C(C#N)=C(N)O2`, the “activity change, negative = inhibition” value was 5.26%.
Regarding `S=C(NCCc1ccccc1)Nc1ccccc1`, the “activity change, negative = inhibition” value is -26.5%.
On to `COCCn1cnc2c1c(=O)n(Cc1ccc(Br)cc1)c(=O)n2Cc1ccccc1`, for which the “activity change, negative = inhibition” value was -16% [at 46.1 µM].
In the case of `O=C(Cc1c[nH]c2ccccc12)OCCOC(=O)Cc1c[nH]c2ccccc12`, the Potency is 18.3 µM (active).
As for `CN1CCN(CCNC(=O)Nc2ccccc2[N+](=O)[O-])CC1`, the “activity change, negative = inhibition” value is 26.4% [at 46.1 µM].
Turning to `COc1ccc(CNC(=O)c2cc3c(=O)[nH]c4ccccc4c3s2)cc1`, the “activity change, negative = inhibition” value was 8.98% [at 46.1 µM].
As to `Cc1cc(C(=O)N/N=C/c2ccccn2)c2ccccc2n1`, the “activity change, negative = inhibition” value was 12.2% [at 46.1 µM].
With `O=C1CC2(CCCC2)C(=O)N1CN1CCN(S(=O)(=O)c2ccc(F)cc2F)CC1`, the “activity change, negative = inhibition” value is -2.46%.
The same measure, in the same setting: next, `CCC(=O)N1CCc2cc(Br)c(S(=O)(=O)NCCN3CCCCC3CC)cc21` (configuration not stated): 1.26%.
Turning to `O=C1NCC(Nc2ccccc2)C(=O)N1` (configuration not stated), the “activity change, negative = inhibition” value was -1.5%.
In the case of `Cc1ccc(-c2cn3cc([N+](=O)[O-])ccc3n2)cc1`, the Potency is 3.66 µM (active).
As for `O=C(NNC(=O)C(O)c1ccccc1)NC1CCCCC1` (configuration not stated), the “activity change, negative = inhibition” value is 15.9% [at 46.1 µM].
For the compound `COc1ccc(Br)cc1CN(C)C(=O)C1CC(=O)N(C2CCCC2)C1` (configuration not stated), the “activity change, negative = inhibition” value was -19.1%.
On to `COc1ccc(OC)c(Cc2cnc3nc(N)nc(N)c3c2C)c1`, for which the Potency was 0.112 µM (active).
Regarding `OCCNc1nc2ccccc2n1-c1ncnc2sc3c(c12)CCC3`, the Potency is 11.2 µM (active).
`O=C(Nc1ccc(S(=O)(=O)NCC2CCCO2)cc1)c1ccc(F)cc1` (configuration not stated): the “activity change, negative = inhibition” value is 0.454% [at 46.1 µM].
On the same count and under the same terms, next, `Cc1ccc(OCc2nnc(SC3CCc4ccccc4C3=O)n2C)cc1` (configuration not stated): 11.2%; `COc1cccc(-n2c(N)cc(=O)nc2SCC(=O)Nc2cc(C)on2)c1`: 20.4%.
Turning to `CC[C@H]1CN2CCc3cc(OC)c(OC)cc3[C@@H]2C[C@@H]1C[C@H]1NCCc2cc(OC)c(OC)cc21`, the Potency was 224 nM (active) and 326 nM (active) and 103 nM (active).
With `Cn1c(CNC(=O)C(C)(C)C)nc2ccccc21`, the “activity change, negative = inhibition” value was 10.6%.
Consider `O=C(/C=C/c1ccc2c(c1)OCO2)NCc1ccc(F)cc1`, for which the “activity change, negative = inhibition” value is 5.87%.
The same measure, in the same setting: for `CCOc1cc(NC(=O)c2ccccn2)c(OCC)cc1NC(=O)c1ccc(OC)cc1` the value was -24.5% [at 46.1 µM].
In the case of `Cc1cccc(NC(=O)/C=C/c2ccc3c(c2)OCO3)n1`, the Potency is 6.51 µM (active).
`CC1CN(C(=O)c2cc(COc3c(F)cccc3F)on2)CCN1C` (configuration not stated): the “activity change, negative = inhibition” value is 29.3%.
On the same count and under the same terms, for `O=C(CCC1CCCN(C(=O)c2ccc(F)c(F)c2)C1)N1CCN(c2ccccn2)CC1` (configuration not stated) the value was -24.9%; for `COc1ccc(S(=O)(=O)NCc2cccnc2)cc1NC(=O)c1ccc(C)cc1`, 3.55%; for `O=C(Nc1cccc(Cl)c1Cl)c1ccccc1NC(=O)C1CC=CCC1C(=O)O` (configuration not stated), -14.1% [at 46.1 µM].
The same measure, in the same setting: next, `O=C(NNS(=O)(=O)c1ccc([N+](=O)[O-])cc1)C1CCCCC1`: 24.6% [at 46.1 µM].
The same measure, in the same setting: for `COc1ccc(Cl)cc1NS(=O)(=O)c1cccc(C(=O)NC2CCC(O)CC2)c1` (configuration not stated) the value was 2.44%.
Turning to `Cc1cc(NC(=O)CCN2CCN(Cc3ccccc3)CC2)ccc1Br`, the “activity change, negative = inhibition” value was -28.2%.
`Cc1ccc(CNC(=O)c2c(-c3ccccc3)noc2C)cc1`: the “activity change, negative = inhibition” value is 5.17% [at 46.1 µM].
Same read-out and setting: for `CCN(c1ccccc1)S(=O)(=O)c1cc(C(=O)NCc2ccccn2)ccc1C` the value was 13.3%.
Same read-out and setting: for `O=C(O)C1C2C=CC(O2)C1C(=O)Nc1ccccn1` (configuration not stated) the value was 7.56% [at 46.1 µM]; for `COC(=O)Nc1ccc(S(=O)(=O)Nc2cc(OC)nc(OC)n2)cc1`, 15%; for `O=C(NCC(=O)N1CCN(c2ncc(C(F)(F)F)cc2Cl)CC1)c1ccc(Br)o1`, -29.7%.
In the case of `O=C(O)c1ccc(Cn2cnc3c(=S)nc[nH]c32)cc1`, the “activity change, negative = inhibition” value was 1.1% [at 46.1 µM].
Still for that read-out and setting: next, `C=C(C)C(=O)Nc1cccc(C(C)=O)c1`: -7.5%; `CC1CC(C)CN(CC(=O)Nc2ccc(S(N)(=O)=O)cc2)C1` (configuration not stated): 0%.
In the case of `NS(=O)(=O)c1ccc(NC(=O)COC(=O)c2c3c(nc4ccccc24)/C(=C\c2ccc4c(c2)OCO4)CCC3)cc1`, the Potency was 11.6 µM (active).
Turning to `O=C1CN(C(=O)COc2c(Cl)cccc2Cl)c2ccccc2N1`, the “activity change, negative = inhibition” value was 18.3%.
With `Cc1cc(N2CCN(S(=O)(=O)c3ccc(C)c(C)c3)CC2)c2ccccc2n1`, the Potency was 16.4 µM (active).
`CCOc1ccc(CCNC(=O)COC(=O)C2CCN(S(=O)(=O)c3ccccc3)CC2)cc1OCC`: the “activity change, negative = inhibition” value is 2.99%.
With `Cc1ccc(/C=N/NC(=O)COc2ccccc2-c2ccccc2)cc1`, the Potency was 1.3 µM (active).
For `Cc1cc(C(=O)Nc2ccccc2N2CCOCC2)c2ccccc2n1`, the “activity change, negative = inhibition” value is -16.1%.
On the same count and under the same terms, next, `CC(C)(C)NC(=O)NC(=O)COC(=O)Cc1ccc(Cl)cc1Cl`: -0.511% [at 46.1 µM]; `COC(=O)c1sc2ncccc2c1OCc1ccc(Cl)cc1Cl`: 5.87%; `Cc1nc(N)nc(Cl)c1CCC1OCCO1`: 0.143% [at 46.1 µM].
The same measure, in the same setting: for `COc1ccc(/C=C/C(=O)OCC(=O)NC2CCCCCC2)cc1OC` the value was 9.04%.
In the case of `COc1cccc(NC(=O)CN(C)C(=O)Cc2ccc(Cl)cc2Cl)c1`, the “activity change, negative = inhibition” value is -19.1%.
